Screening results: PubChem, National Center for Advancing Translational Sciences (NCATS)
SARS PLpro yeast: SARS-CoV PLP inhibition in yeast. S. cerevisiae expressing SARS-CoV PLpro, growth rescue. Potency, µM (doses to about 32.9 µM), most hits filed as activators. 0.19% of 330,000 active. AID 485353; calls by dose curve; note: nearly all actives have a fitted effect of over 55% in size
Sm TGR block: blocks Schistosoma mansoni thioredoxin glutathione reductase | Potency, µM (highest dose often 114 µM), hits mostly inhibitors | purified TGR, DTNB reduction, TNB absorbance 405 nm | 3% of 360,000 active | Q962Y6; note: nearly all actives have a fitted effect of over 60% in size
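First, TGR (20 nM dispensed) and NADPH were mixed with compound. Second, a 15 min room-temperature incubation followed. Third, further NADPH and then DTNB were added to start the reaction. Finally, TNB absorbance was monitored kinetically.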
AmpC no deterg: AmpC beta-lactamase inhibition without detergent; P00811; AmpC nitrocefin hydrolysis, absorbance 480 nm, 0.0001% Triton; Potency, µM (doses to about 57.1 µM), usual class: inhibitors; 0.52% of 330,000 active; AID 485341; note: nearly all actives have a fitted effect of over 20% in size
Target sequence (P00811 whole entry, looked up): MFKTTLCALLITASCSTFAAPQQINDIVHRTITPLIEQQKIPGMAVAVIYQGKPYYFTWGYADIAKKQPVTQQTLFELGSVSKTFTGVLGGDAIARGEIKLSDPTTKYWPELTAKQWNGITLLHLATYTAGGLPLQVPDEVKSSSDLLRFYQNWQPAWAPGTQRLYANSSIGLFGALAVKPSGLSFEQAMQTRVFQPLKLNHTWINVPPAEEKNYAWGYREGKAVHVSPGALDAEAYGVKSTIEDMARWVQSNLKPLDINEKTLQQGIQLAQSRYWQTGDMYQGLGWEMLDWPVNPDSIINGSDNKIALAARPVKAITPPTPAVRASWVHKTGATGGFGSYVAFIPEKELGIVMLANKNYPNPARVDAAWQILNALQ
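20 mM phosphate pH 7.0 + 0.01% (detergent screen) or 0.0001% Triton X-100; 5.3 nM AmpC reagent; cpd preinc 15 min RT; nitrocefin (800 uM stock) to start; A480 q20 s × 4 min; Activity was normalised to no-enzyme and no-compound control wells.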
RE007 growth inh: less growth of the S. pombe RE007 Vpr strain | Potency, µM (highest dose often 92.2 µM), actives largely listed as inhibitors | 0.21% of 360,000 active | S. pombe RE007 Vpr strain, BacTiter-Glo ATP luminescence, 24 h; active = well fitted falling curve with a large enough effect; inconclusive = small, poorly fitted or top-dose-only effect; inactive = no such curve, though single readings can be large or run the other way; note: nearly all actives have a fitted effect of over 50% in size
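Fission yeast strain RE007, carrying one chromosomally integrated HIV-1 vpr copy, was seeded at OD 0.01 in PMG+AL medium with 23 nL pinned compound. After 24 h at 30 °C and 99% humidity, viability was read by BacTiter-Glo luminescence.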
AmpC inh detg: inhibitors of E. coli AmpC beta-lactamase with detergent; AID 485294; P00811; Potency, µM (doses to about 114 µM), actives largely listed as inhibitors; AmpC hydrolysis of nitrocefin, absorbance 480 nm, 0.01% Triton; 0.041% of 370,000 active; note: nearly all actives have a fitted effect of over 25% in size
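AmpC (5.3 nM in the dispensed reagent) in 20 mM phosphate pH 7.0 with 0.01% (detergent screen) or 0.0001% Triton X-100 was preincubated with compounds for 15 min at room temperature. Nitrocefin was then added from an 800 uM solution, and hydrolysis was followed at 480 nm.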
Tb PYK inh: inhibitors of Trypanosoma brucei pyruvate kinase; AID 624173; TbPYK enzyme, Kinase-Glo Plus ATP luminescence, 45 min; Q57TT1; Potency, µM (titrated, usually from 76.8 µM), actives largely listed as inhibitors; 0.12% of 410,000 active; note: nearly all actives have a fitted effect of over 50% in size
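Screened from lowest to highest concentration, compounds were pinned into TbPYK/substrate mixtures, and ADP (130 uM final) was added. Plates sat at room temperature for 45 min prior to Kinase-Glo Plus detection by luminescence.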
Hits are given with their value; - = inactive; ? = inconclusive; . = no result shown. Shown are actives, neighbours in structure and some others; about 3.3% of the full set was active somewhere. Unless noted, calls come from the whole dose curve; as a rule, active = well fitted curve in the direction sought with a large enough effect; inconclusive = small, poorly fitted or top-dose-only effect, or another doubt; inactive = no such curve, though single readings can be large; an effect the other way counts as inactive or inconclusive.

SMILES | SARS PLpro yeast | Sm TGR block | AmpC no deterg | RE007 growth inh | AmpC inh detg | Tb PYK inh
Cc1ccc(N2CC(c3nnc(Cc4ccc(Cl)cc4)o3)CC2=O)cc1 (stereo not drawn) | . | - | . | . | - | -
COc1cccc(N2CC(NC(=O)C(c3ccccc3)c3ccccc3)CC2=O)c1 (stereo not drawn) | . | - | . | . | - | -
O=C(COC(=O)/C=C/c1ccco1)NC1CCCCC1 | - | 12.6µM | - | - | - | -
Cc1ccc(CNC(=O)Cn2ccn(-c3ccc(F)cc3)c(=O)c2=O)cc1 | . | - | . | . | - | -
Cc1ccc(C2CC2c2n[nH]c(=S)n2-c2ccc(Cl)cc2)cc1 (stereo not drawn) | - | - | - | - | ? | ?
Oc1ccc(NCc2ccc(OCc3ccccc3)cc2)cc1 | - | 7.1µM | - | - | - | ?
CCc1ccc(Oc2c(C(F)(F)F)oc3c(CN4CCCC(C)C4)c(O)ccc3c2=O)cc1 (stereo not drawn) | . | - | . | . | - | -
N#Cc1ccc(N2CCCNCC2)nc1 | - | 28.2µM | - | - | - | -
O=C(Nn1c(C2CCCCC2)nc2ccccc2c1=O)c1ccc([N+](=O)[O-])cc1Cl | - | - | 14µM | - | - | -
COCCN=C1N[C@@H](c2ccc(Br)cc2)C(C(=O)OC)=C(C)N1Cc1ccccc1 | - | - | - | - | ? | -
COc1cc2c3c(c1)/C(=C1/SC(NC(C)=O)=NC1=O)C(=O)N3C(C)(C)C=C2C | ? | 39.8µM | - | ? | - | -
COc1cc(Nc2ccc(C)cc2)c([N+](=O)[O-])nc1[N+](=O)[O-] | - | 25µM | - | - | - | -
COc1ccc(CNC(=O)C2=C(C)C(=O)OC23CCCCC3)cc1OC | . | - | . | . | - | -
Cc1cccc(-c2nc3c(c(SCC(=O)N4CCOCC4)n2)Cc2c(CO)cnc(C)c2O3)c1 | - | 22µM | - | - | - | -
CS(=O)(=O)c1nc(-c2ccc(F)cc2)cc(C(F)(F)F)n1 | - | . | - | - | - | -
Cc1ccccc1-c1nc(CS(=O)CC(=O)N2CCC3(CC2)OCCO3)c(C)o1 (stereo not drawn) | ? | 8.91µM | - | - | - | -
CCc1ccc(S(=O)(=O)c2c[nH]c3cc(OC)c(OC)cc3c2=O)cc1 | . | - | . | . | - | -
CCOC(=O)N1CCC(NC(=O)CS(=O)Cc2nc(-c3ccc(Cl)cc3)oc2C)CC1 (stereo not drawn) | - | 40µM | - | - | - | -
COc1cc2nc(NCCc3ccccc3)n3nc(-c4cccnc4)nc3c2cc1OC | . | - | . | . | - | -
Cc1ccc(S(=O)(=O)c2nnn(CC(=O)Nc3ccccc3C)c2N)cc1C | . | - | . | . | - | -
CCCNC(=O)CS(=O)Cc1nc(-c2ccccc2C)oc1C (stereo not drawn) | - | 50.1µM | - | - | ? | -
CCN1C(=O)CS/C1=N\S(=O)(=O)c1ccc(Cl)cc1 | - | - | - | - | - | -
O=C(Nc1cccc(S(=O)(=O)NCc2ccco2)c1)c1ccc(Cl)cc1 | - | . | - | - | . | -
COc1cc(/C=N/N=C(\N)c2nonc2N)cc(OC)c1O | - | 28µM | - | - | - | -
CC(C)[C@H]1C(=O)N2CCC[C@H]2[C@]2(O)O[C@](NC(=O)[C@@H]3C=C4c5cccc6[nH]cc(c56)C[C@H]4N(C)C3)(C(C)C)C(=O)N12 | - | 7.94µM | - | ? | - | -
SMILES | SARS PLpro yeast | Sm TGR block | AmpC no deterg | RE007 growth inh | AmpC inh detg | Tb PYK inh
O=c1cc(CO)oc(C(Nc2ccccn2)c2ccccc2F)c1O (stereo not drawn) | . | . | . | - | . | -
Cc1ccc(C(O)(CCN2CCCCC2)c2ccccc2)cc1 (stereo not drawn) | - | 11µM | - | . | - | -
O=C(O)CCS(=O)(=O)c1nc(-c2cccs2)cc(C(F)(F)F)n1 | - | 50µM | - | - | - | -
CN(c1ccccc1)S(=O)(=O)c1cccc(NC(=O)COC(=O)C2CCCCC2)c1 | - | - | 3.5µM | - | - | -
COc1cccc(-c2cccc(NC(=O)C3CCN(Cc4ccc(C)o4)CC3)c2)c1 | - | 50µM | - | - | - | -
CCOc1ccccc1NC(=O)c1cn(C2CCCC2)c(=O)c2c1c1ccccc1n2C | . | - | . | . | - | -
